From the supplement of paper PMC11624193, “Coupling cellular drug-target engagement to downstream pharmacology with CeTEAM” (Nature Communications, 2024) come the findings set out here.

The structures appear in SMILES notation. Values without a mark were called inactive.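 Rule for the calls: active = log2 fold change beyond 2 SD from the library mean after excluding viability outliers; inactive = within 2 SD.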

PARP1 L713F-nLuc biosensor (HCT116), sequence (P09874 whole entry L713F, looked up): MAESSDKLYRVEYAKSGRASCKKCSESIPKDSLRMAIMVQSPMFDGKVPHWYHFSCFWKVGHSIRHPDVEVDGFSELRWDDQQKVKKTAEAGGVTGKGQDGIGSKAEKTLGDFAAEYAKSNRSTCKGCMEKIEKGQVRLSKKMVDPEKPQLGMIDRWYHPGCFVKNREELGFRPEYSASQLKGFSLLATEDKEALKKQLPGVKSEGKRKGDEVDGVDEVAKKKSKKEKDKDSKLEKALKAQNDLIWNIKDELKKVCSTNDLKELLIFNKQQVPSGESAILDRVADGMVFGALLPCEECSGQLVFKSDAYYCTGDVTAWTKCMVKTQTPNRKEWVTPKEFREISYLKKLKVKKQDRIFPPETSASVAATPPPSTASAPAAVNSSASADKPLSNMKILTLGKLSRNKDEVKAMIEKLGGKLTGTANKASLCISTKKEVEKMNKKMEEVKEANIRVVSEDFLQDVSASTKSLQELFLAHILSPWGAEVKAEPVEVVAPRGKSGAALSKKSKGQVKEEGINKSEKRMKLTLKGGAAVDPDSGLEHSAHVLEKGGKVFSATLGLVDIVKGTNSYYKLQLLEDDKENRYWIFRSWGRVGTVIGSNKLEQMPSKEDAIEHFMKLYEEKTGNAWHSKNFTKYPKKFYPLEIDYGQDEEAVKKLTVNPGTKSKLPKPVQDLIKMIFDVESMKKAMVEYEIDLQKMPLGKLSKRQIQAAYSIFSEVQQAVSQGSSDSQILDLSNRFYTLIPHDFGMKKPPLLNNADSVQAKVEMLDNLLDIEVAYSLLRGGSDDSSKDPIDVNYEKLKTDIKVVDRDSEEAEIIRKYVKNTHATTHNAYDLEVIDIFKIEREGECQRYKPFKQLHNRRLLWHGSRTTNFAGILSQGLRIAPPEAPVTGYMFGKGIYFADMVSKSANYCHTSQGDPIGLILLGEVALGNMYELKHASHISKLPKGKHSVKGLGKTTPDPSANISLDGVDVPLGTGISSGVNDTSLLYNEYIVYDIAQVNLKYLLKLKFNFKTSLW

This assay addresses PARP1 L713F-nLuc biosensor (HCT116) (UniProt P09874). The assay is described as follows: PARP1 L713F-nLuc/akaLuc ratio relative to DMSO control (biosensor stabilization) (fold change); higher = more PARP1 biosensor stabilization (target engagement / stabilizer), active = hit call of the paper. The following applies: stock concentration (mM; final µM = stock mM x 1): 10; 24 h.
With `CC1(C)CCC(CN2CCN(c3ccc(C(=O)NS(=O)(=O)c4ccc(NCC5CCOCC5)c([N+](=O)[O-])c4)c(Oc4cnc5[nH]ccc5c4)c3)CC2)=C(c2ccc(Cl)cc2)C1` [Venetoclax (ABT-199, GDC-0199)], the “PARP1 L713F-nLuc/akaLuc ratio” value was 0.901. Turning to `NC(=O)c1cccc(-c2cccc(OC(=O)NC3CCCCC3)c2)c1`, the “PARP1 L713F-nLuc/akaLuc ratio” value was 1.05. The value for `O=C(O)CCCCC(CCSCc1ccccc1)SCc1ccccc1` (configuration not stated) was 1.06; that for `Cn1cc(CCn2cnc(-c3cnn(C)c3)c2-c2ccc(C#N)cc2)cn1` was 0.997.

For `Clc1cc2c(NC3CCCC3)nnc(-c3ccncc3)c2cc1Cl`, the “PARP1 L713F-nLuc/akaLuc ratio” value was 0.888. The value for `Nc1ccn([C@@H]2O[C@H](CO)[C@@H](O)C2(F)F)c(=O)n1` [Gemcitabine] was 0.416; that for `N#Cc1c[nH]c2ccc(-c3ccc(-c4c(O)cccc4O)cc3)cc12` was 0.933; that for `CCN(CC)C(=S)SSC(=S)N(CC)CC` [Disulfiram] was 0.658. The value for `Cc1cc(Nc2cc(N3CCN(C)CC3)nc(Sc3ccc(NC(=O)C4CC4)cc3)n2)n[nH]1` [Tozasertib (VX-680, MK-0457)] was 0.821; that for `COc1ccc(-c2c(-c3ccc(C#N)c(F)c3)nc(N3CCC(N)CC3)n(C)c2=O)cc1F` [Pulrodemstat (benzenesulfonate)] was 1.26. For the compound `Cn1ncc(Cl)c1-c1cc(C(=O)N[C@H](CN)Cc2ccc(F)c(F)c2)oc1Cl`, the “PARP1 L713F-nLuc/akaLuc ratio” value was 0.603. For the compound `C=CC(=O)Nc1cccc(-c2c[nH]cc2CN(C)CCN)c1`, the “PARP1 L713F-nLuc/akaLuc ratio” value is 1.61.
